Assay outcomes (PubChem BioAssay)
Rows were chosen to be rich in hits. Some 2.3% of all compounds tested hit in one or more screens of this group.
CHRM1 agonist: agonists of human M1 muscarinic receptor; P11229; CHO-K1 hM1, Fluo-8 calcium fluorescence, agonist mode; 0% DMSO, 100% acetylcholine EC100; activation, % at 3 µM; 360,000 compounds, 0.33% hits; AID 588814;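 active means activation above the run's mean compound activation plus 3 SD, cut at about 16% in these data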;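 further: peak over basal fluorescence ratio within a 140 s kinetic read after compound addition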
Target sequence (P11229 whole entry, looked up): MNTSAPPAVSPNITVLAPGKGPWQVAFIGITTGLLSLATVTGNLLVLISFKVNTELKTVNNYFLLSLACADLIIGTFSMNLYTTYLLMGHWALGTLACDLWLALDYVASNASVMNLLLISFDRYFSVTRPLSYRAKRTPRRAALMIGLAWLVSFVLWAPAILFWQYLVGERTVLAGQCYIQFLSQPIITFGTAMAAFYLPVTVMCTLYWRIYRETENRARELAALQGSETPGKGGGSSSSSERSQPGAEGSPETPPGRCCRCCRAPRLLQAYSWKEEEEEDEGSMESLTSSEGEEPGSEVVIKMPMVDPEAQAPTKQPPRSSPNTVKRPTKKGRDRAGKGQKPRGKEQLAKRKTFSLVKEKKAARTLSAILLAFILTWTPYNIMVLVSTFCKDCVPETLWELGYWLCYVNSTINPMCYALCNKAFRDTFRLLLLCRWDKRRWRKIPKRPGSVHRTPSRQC
CHO-K1 Ca antag: counter-screen for M1 antagonists: effect in parental CHO-K1 cells. inhibition, % at 3 µM. AID 602250. ATP-induced calcium, Fluo-8 fluorescence. 360,000 compounds, 0.6% hits;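 active means inhibition above a per-plate cutoff, the plate's mean sample inhibition plus 3 SD, cut at about 24% in these data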
M1 antag: antagonists of human M1 muscarinic receptor; CHO-K1 hM1, Fluo-8 calcium fluorescence, ACh EC80 antagonist; inhibition, % at 3 µM; 360,000 compounds, 1.3% hits; AID 588852;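 active means percent inhibition above its own plate's cutoff, namely the mean of that plate's compound wells plus 3 SD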;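 further: peak over basal fluorescence ratio during 140 s after agonist addition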
CHO-K1 Ca ag: nonselective activator or artifact in parental CHO-K1 cells | Fluo-8 calcium fluorescence; scaled to maximal ATP response, vehicle zero | activation, % at 3 µM | 360,000 compounds, 0.48% hits; in the data active means activation above about 15%;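 further: untransfected CHO-K1 host cells lacking M1 receptor as counterscreen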
CHRM1 PAM: positive allosteric modulators of human M1 muscarinic receptor; AID 588819; activation, % at 3 µM; CHO-K1 hM1, Fluo-8 calcium fluorescence, ACh EC20; 0% = ACh EC20, 100% = maximal ACh; 360,000 compounds, 0.088% hits; in the data active means activation above about 19%, passing the limit was not always enough
CHO-K1 Ca PAM: M1 PAM counterscreen hit in parental CHO-K1 cells | activation, % at 3 µM | ATP EC20, Fluo-8 calcium fluorescence; 0% at ATP EC20, 100% at ATP max | AID 602247 | 360,000 compounds, 0.02% hits;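 active means activation above the run cutoff, the mean activation of all test compounds plus 3 SD, cut at about 40% in these data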;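 further: peak over basal fluorescence ratio in a 140 s read after ATP addition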
Large screens that a line does not name were inactive.

O=C(CCCCCNC(=O)c1ccccc1Br)N=Nc1c(O)[nH]c2ccccc12	none
CC1=NNC(=O)C1C(c1cccc(O)c1)C(C#N)C#N (stereo not given)	CHO-K1 Ca antag 29
COc1ccc(CNC(=O)c2sc(=O)n(Cc3ccccc3OC)c2C)cc1	none
CN(C)c1ccc(/C=C(/C(=O)c2ccc(Cl)cc2Cl)n2cncn2)cc1	CHO-K1 Ca ag 18
CN(C)c1ccc(CN2CCCCCC2)cc1	M1 antag 45
COc1ccc(C(=O)c2sc(Nc3ccccc3)nc2N)cc1	none
CN(C(=O)c1ccc2c(c1)SC1=NS(=O)(=O)CCN12)C(c1ccccc1)c1ccccc1	M1 antag 41
COc1ccc(CN2CCOCC2)cc1	none
Cc1cc2nc(C)c(=O)n(C)c2cc1C	none
O=C1CCC(c2ccc3ccccc3c2)O1 (stereo not given)	none
COc1cc(C)c(Cl)c(C)c1S(=O)(=O)NCc1cccnc1	CHO-K1 Ca antag 27
CN(C)CCOC1c2ccccc2CSc2ccccc21 (stereo not given)	M1 antag 99
CC(Oc1ccccc1Cl)C(=O)Nc1ccc(S(=O)(=O)N2CCN(C)CC2)cc1 (stereo not given)	none
O=C(NNC1=NC2(CCCC2)Cc2ccccc21)c1ccncc1	none
Cc1cc(NC(=O)C2CC(=O)N(c3cccc(Cl)c3)C2)no1 (stereo not given)	CHO-K1 Ca ag 16
COc1ccc(CN2C(=O)C(CC(=O)NC3CCCC3)CC(C(=O)N3CCOCC3)=C2C)cc1 (stereo not given)	CHO-K1 Ca antag 24
O=C(NCCc1ccc(Cl)cc1)c1ccc(CS(=O)Cc2ccccc2Cl)o1 (stereo not given)	M1 antag 37
CC(=O)n1cc([C@H]2C=C(C(=O)NCc3ccccc3)O[C@@H](OCc3ccc(CO)cc3)C2)c2ccccc21	none
Cc1c(Cl)cccc1NC(=S)NCCC(c1ccccc1)c1ccccc1	CHO-K1 Ca antag 24
Cc1ccc(C)c(N2CCN(C(=O)CCNS(=O)(=O)c3ccc4c(c3)oc(=O)n4C)CC2)c1	CHO-K1 Ca ag 17
Cc1cccc2c(N=NC(=O)c3ccc(NS(=O)(=O)c4cccs4)cc3)c(O)[nH]c12	M1 antag 37
COc1ccc(NC(=O)c2cc3ccccc3cc2OC)cc1	none
O=C(CNc1ccccc1)Nc1cccc2ccccc12	none
CC(C)(C)Cc1c(-c2ccccc2)nc2ccc(Cl)cn12	M1 antag 27
Cc1[nH]nc2c1/C(=N\O)CC(C)(C)C2	none
CCOC(=O)c1sc(NC(=O)CSc2n[nH]c(-c3ccccc3)n2)c(C#N)c1C	CHO-K1 Ca antag 27
COc1ccc(C(CNc2ncnc3sccc23)N(C)C)cc1OC (stereo not given)	none
COc1ccc(C(=O)Nc2nc3ccccc3s2)c(OC)c1	none
O=C(O)c1cccc(S(=O)(=O)Nc2ccccc2N2CCOCC2)c1	M1 antag 54
Cc1c(NC(=O)Nc2ccc(F)cc2F)c(=O)n(-c2ccccc2)n1C	none
CCN(CC)c1ccc2cc(C(=O)c3cccs3)c(=O)oc2c1	CHRM1 agonist 131, CHO-K1 Ca antag 40, M1 antag 60, CHO-K1 Ca ag 74
COc1ccc(-c2csc(NC(=O)c3nc(-c4ccccc4)oc3C)n2)cc1	CHO-K1 Ca antag 30.8
CN(C)C(CNc1ncnc2sccc12)c1ccccc1 (stereo not given)	M1 antag 47
CCOC(=O)CCc1c(C(=O)OCC)[nH]c(CC)c1C(=O)OCc1ccccc1	none
Nc1c(C(=O)CSc2n[nH]c(-c3ccccc3Br)n2)c(=O)[nH]c(=O)n1C1CC1	none
O=C(Nc1ccccc1)Nc1ccc(Br)cc1F	M1 antag 46
CCOC(=O)/C(=N/Nc1ccccc1)Sc1nnc(CCc2ccccc2)n1-c1ccccc1	none
CCNC(=O)C1(C)CCN(C(=O)c2ccc(-c3ccccc3)cc2)C1 (stereo not given)	none
Cc1ccc(S(=O)(=O)NCCC(=O)N2CCN(c3cccc(Cl)c3)CC2)cc1C	none
O=C(CN(C1CCCCC1)S(=O)(=O)c1ccccc1)N1CCCC1	none
O=C(C(Cc1ccccc1)N1C(=O)c2ccccc2C1=O)N1CCc2ccccc21 (stereo not given)	CHO-K1 Ca antag 26
O=[N+]([O-])c1ccc(Oc2c(F)c(F)nc(N3CCCC3)c2F)cc1	M1 antag 28
COC(=O)c1cc(Br)ccc1NC(=O)Nc1ccccc1	none
O=C(NNC(=O)c1cc(-c2cccnc2)nc2ccccc12)Nc1ccc(Cl)cc1	CHO-K1 Ca antag 29, M1 antag 63
COc1ccccc1C(CNC(=O)CN1C(=O)NC(C)(c2ccc3ccccc3c2)C1=O)N1CCCC1 (stereo not given)	M1 antag 65
CCN(CC)c1ccc2cc(-c3nnc(-c4ccccc4)o3)c(=O)oc2c1	CHRM1 agonist 108, M1 antag 15, CHO-K1 Ca ag 28
N=c1c2c(n(Cc3ccc(Br)cc3)c3c1CCC3)CCCC2	M1 antag 26
CSc1ncc(CN2CCN(CC=C(C)C)C(CCO)C2)cn1 (stereo not given)	M1 antag 27
CC(OC(=O)c1cccc(-n2cnnn2)c1)c1nc2ccccc2c(=O)[nH]1 (stereo not given)	none
Cc1ccccc1N(CC(=O)N/N=C/c1ccc(N(C)C)cc1)C(=O)c1ccccc1	none
CC(C)C[C@@H]1CN=C(N)N1C[C@@H]1CCCN1C[C@@H](C(C)C)N1C[C@@H](Cc2ccccc2)N(CCCC2CCCC2)C1=N	none
Cc1ccccc1CN1CCC(CNC(=O)C2CCCN(c3ncnc4c3nc3n4CCCCC3)C2)CC1 (stereo not given)	M1 antag 101
COc1cc(C)c(Br)cc1S(=O)(=O)NCCCN1CCOCC1	CHO-K1 Ca ag 20
CC(O)c1nc2ccccc2n1C/C=C/c1ccccc1 (stereo not given)	none
Cc1ccc(CN2CC(N3CC=CC3)CS2(=O)=O)cc1 (stereo not given)	none
COC(=O)C1CCN(C(=O)CN2C(=O)NC3(CCC(C)CC3)C2=O)CC1 (stereo not given)	none
CCOC(=O)C1(CC2CC2)CCN(Cc2ccc(OC)cc2F)CC1	M1 antag 28
COc1ccc(S(N)(=O)=O)cc1C(=O)OCC(=O)N1c2ccccc2NC(=O)C1(C)C	none
O=C(NCCCN1CCCC1)c1ccc2c(c1)N(Cc1ccc(F)cc1)C(=O)c1ccccc1S2=O (stereo not given)	none
COC(=O)c1cc(NC(=O)Nc2cccc(Cl)c2)ccc1Cl	CHO-K1 Ca antag 24, M1 antag 32, CHO-K1 Ca ag 18
Cc1ccc(C(=O)NCC(C)(C)O)cc1	CHO-K1 Ca antag 26
